Data on three compounds can be found in PubChem BioAssay (NCATS).

Records with an inconclusive call do not appear. Active and inactive are the calls of the source. Unless noted, calls follow the shape of the dose curve; as a rule, active = well fitted curve in the direction sought with a large enough effect; inconclusive = small, poorly fitted or top-dose-only effect, or another doubt; inactive = no such curve, though single readings can be large; an effect the other way counts as inactive or inconclusive.

In assay [1] the target is Catechol O-methyltransferase (Homo sapiens) (UniProt P21964). Nature of the assay: Confirmatory Screen for Target Class Profiling of Small Molecule Inhibitors of Methyltransferases (AID 1745852; calls by dose curve; also: potency is read from the fitted curve at half-maximal effect; as to activity change, negative = inhibition: % is scaled to controls: 0 for no effect and ±100 for the full control effect). As to conditions: MTase-Glo luminescence, SAH detection, recombinant enzyme; measured here: COMT max response; stronger effect = lower value.
Catechol O-methyltransferase (Homo sapiens), sequence (P21964 whole entry, looked up): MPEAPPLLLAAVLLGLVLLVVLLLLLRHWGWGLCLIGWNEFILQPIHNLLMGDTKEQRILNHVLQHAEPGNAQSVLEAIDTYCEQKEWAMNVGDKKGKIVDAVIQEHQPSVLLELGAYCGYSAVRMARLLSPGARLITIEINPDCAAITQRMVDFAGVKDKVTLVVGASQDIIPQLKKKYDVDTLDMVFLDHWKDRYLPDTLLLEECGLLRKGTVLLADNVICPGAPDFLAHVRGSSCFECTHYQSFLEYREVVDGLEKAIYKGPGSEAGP
Assay [2] has as its target Guanidinoacetate N-methyltransferase (Homo sapiens) (UniProt Q14353). The assay is described as above. As to conditions: activity change, negative = inhibition: at 57.3 µM (top of the series) unless noted.
Assay [3] has as its target Nicotinamide N-methyltransferase (Homo sapiens) (UniProt P40261). The description is as above. As to conditions: MTase-Glo luminescence, SAH detection, recombinant enzyme; measured here: NNMT max response; stronger effect = lower value.
Assay [4] concerns the target Phenylethanolamine N-methyltransferase (Homo sapiens) (UniProt P11086). The description is as above. As to conditions: MTase-Glo luminescence, SAH detection, recombinant enzyme; measured here: PNMT max response; stronger effect = lower value.
The target of assay [5] is DNA repair nuclease/redox regulator APEX1 (Homo sapiens) (UniProt P27695). Nature of the assay: qHTS Validation Assay for Inhibitors of the Human Apurinic/apyrimidinic Endonuclease 1 (APE1) (AID 1705;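 also: TAMRA fluorescence gain over two minutes as APE1 cuts a quenched THF abasic duplex; % is scaled to controls: 0 for no effect and ±100 for the full control effect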). In short, it runs like this: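 qHTS, 1536-well. APE1 + cpd 15 min RT → 50 nM TAMRA/BHQ-2 THF-abasic dsDNA substrate → kinetic fluorescence, 3 reads/60 s; delta(read3−read1) = reaction progress. No-enzyme buffer = negative control.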
DNA repair nuclease/redox regulator APEX1 (Homo sapiens), sequence (P27695 whole entry, looked up): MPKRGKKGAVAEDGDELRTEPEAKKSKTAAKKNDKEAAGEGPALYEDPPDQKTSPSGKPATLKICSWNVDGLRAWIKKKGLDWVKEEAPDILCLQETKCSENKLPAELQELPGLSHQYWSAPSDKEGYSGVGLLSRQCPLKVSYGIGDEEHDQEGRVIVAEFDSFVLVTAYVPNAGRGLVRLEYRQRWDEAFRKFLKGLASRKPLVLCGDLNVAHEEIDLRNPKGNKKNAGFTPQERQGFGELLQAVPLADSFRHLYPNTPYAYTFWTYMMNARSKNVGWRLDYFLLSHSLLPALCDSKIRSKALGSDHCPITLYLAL

Assay [6] is described as follows: Counterscreen for APE1 Inhibitors: Fluorescent Dye Displacement Validation Assay (AID 1707).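 Also: plate controls were ThO with dsDNA and no compound for no effect and ThO without dsDNA for full effect.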 In short, it runs like this: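 Counterscreen flags promiscuous DNA binders: compounds displacing ThO from duplex DNA (abasic THF site, 50 nM) reduce 540 nm emission (480 nm excitation). ThO 250 nM final; Tris-HCl pH 7.5 with NaCl, MgCl2 and Tween-20.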
A general note: Counterscreens check selectivity or assay interference.

Assay [7] deals with Endonuclease 4 (Escherichia coli (strain K12)) (UniProt P0A6C1). Nature of the assay: Counterscreen for APE1 Inhibitors: qHTS Validation Assay for Inhibitors of Endonuclease IV (AID 1708). Also: % is scaled to controls: 0 for no effect and ±100 for the full control effect. In short, it runs like this:
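Incision of a double-stranded 50 nM TAMRA/BHQ-2 abasic substrate was followed kinetically (525/598 nm, reads every 60 s) after 15 min enzyme–compound preincubation with 2 nM EndoIV in pH 7.5 Tris buffer with MgCl2, DTT and Tween-20; concentration-response format.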

A short description of assay [8]: qHTS for differential inhibitors of proliferation of Plasmodium falciparum line Dd2 (AID 1882).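 Also: plate controls were DMSO vehicle for no effect and 0.29 µM artemisinin for full effect; nearly all actives have a fitted effect of over 65% in size.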 As to conditions: Potency: Plasmodium falciparum Dd2 proliferation inhibition. The method in brief: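 SYBR Green DNA fluorescence (ex 485, em 535 nm) after overnight lysis quantifies parasite growth; compound exposure lasted 72 h at 37 C on infected red cells at 2.5% hematocrit, 0.3% parasitemia (final). Artemisinin 0.29 uM and vehicle wells define normalization.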
(In general: In qHTS, concentration-response curves come from the screen itself.)

Assay [9] in a line: qHTS for differential inhibitors of proliferation of Plasmodium falciparum line W2 (AID 1883).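 Also: potency is read from the fitted curve at half-maximal effect; parasites grown with compound for 72 h before lysis and staining.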 As to conditions: Potency: Plasmodium falciparum W2 proliferation inhibition.
The nature of assay [10]: qHTS for differential inhibitors of proliferation of Plasmodium falciparum line HB3 (AID 1886).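 Also: parasites grown with compound for 72 h before SYBR Green readout; plate controls were vehicle for no effect and reference inhibitor for full effect.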 As to conditions: Potency: Plasmodium falciparum HB3 proliferation inhibition.
Assay [11] in a line: qHTS Assay for Modulators of Human Peripheral Myelin Protein 22 (PMP22) Expression/Activity (AID 1967; active = well fitted curve in the direction sought with a large enough effect in the signal ratio; the % refers to the signal ratio;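 also: 0% = untreated cells and 100% end not stated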). In short, it runs like this:
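Luminescence ratio of Pmp22 promoter-driven green luciferase to EF-alpha-driven red luciferase, in engineered mouse MSC80 Schwann cells, served as read-out. Compounds were incubated 24h; untreated cells defined 0% Activity; curves were classified by r2, magnitude and activity.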

Assay [12] has as its target ATP-dependent DNA helicase Q1 (Homo sapiens) (UniProt P46063). As to the kind of experiment: qHTS Validation Assay for Inhibitors of RecQ-Like Dna Helicase 1 (RECQ1) (AID 2353).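 Also: plate controls were DMSO vehicle for no effect and enzyme-free control for full effect.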 The method in brief:
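RECQ1T1 50 nM; forked duplex (20 bp + 30-nt ss tails) 200 nM, ATP 2 mM final; pH 8.0, 2 mM MgCl2, 2.5 ug/ml poly(dI-dC); 15 min compound preincubation; discontinuous kinetic read over 2 h at RT.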

A short description of assay [13]: Validation screen for small molecules that induce DNA re-replication in MCF 10A normal breast cells (AID 463097). Also: 0% is about no effect; nearly all actives have a fitted effect of over 60% in size. The method in brief:
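Image-based qHTS: normal breast cells are incubated with compound for 48 hr, stained with Hoechst, and scanned for total nuclear fluorescence. Compounds raising the fraction of nuclei with elevated DNA content count as re-replication inducers.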

Assay [14] can be described thus: Quantitative high throughput screen for delayed death inhibitors of the malarial parasite plastid, 48 hour incubation (AID 488752). Also: % is scaled to controls: 0 for no effect and ±100 for the full control effect; nearly all actives have a fitted effect of over 65% in size. In short, it runs like this:
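First, compound was pinned into RPMI 1640 medium containing 0.5% Albumax. Next, reporter-parasite-infected erythrocytes were added to 2% hematocrit and 0.1% parasitemia. After 48 h at 37 C under 5% CO2, luciferase detection reagent was added and luminescence read.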

Assay [15] concerns the target M-phase phosphoprotein 8 (Homo sapiens) (UniProt Q99549). Nature of the assay: qHTS Validation Assay for Inhibitors for MPP8 Chromodomain Interactions with Methylated Histone Tails (AID 488949).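 Also: 50 nM MPP8 with 50 nM peptide preformed then compounds added for 30 min; AlphaScreen signal from MPP8 chromodomain bound to biotinylated H3K9me3 peptide; top concentration of the series differs between compounds; % is scaled to controls: 0 for no effect and ±100 for the full control effect; nearly all actives have a fitted effect of over 55% in size.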 The method in brief: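 50 nM MPP8 + 50 nM b-H3K9me3 peptide, PBS pH 7.4/0.01% Tween-20, 30 min RT; + cpd 30 min RT; + AlphaScreen donor/Ni-chelate acceptor beads 10 ug/mL final, 30 min dark; luminescence read.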

The target in assay [16] is Thyrotropin receptor (Homo sapiens) (UniProt P16473). As to the kind of experiment: qHTS Assay for Antagonists of the Thyroid Stimulating Hormone Receptor (AID 488980). Also: 0% is about no effect. The method in brief:
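Readout is cAMP by HTRF competition between cellular cAMP and cAMP-d2 for a cryptate-labelled antibody. Antagonism was assessed in TSHR-transfected HEK293 cells stimulated with 4 nM TSH (EC80, final) in the presence of RO 20-1724.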

The target in assay [17] is Galactokinase (Homo sapiens) (UniProt P51570). Nature of the assay: qHTS Validation Assay for Inhibitors of Human Galactokinase (GALK) (AID 493189). Also: 0% is about no effect. The method in brief:
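5 nM GALK / 100 uM galactose / 35 uM ATP, 20 mM HEPES pH8.0, 5 mM MgCl2, 60 mM NaCl, 1 mM DTT, 0.01% BSA (final). RT 1 h; Kinase-Glo Plus luminescence.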

Assay [18] in a line: Validation screen for small molecules that induce DNA re-replication in SW480 colon adenocarcinoma cells (AID 504364). Also: 0% is about no effect. The method in brief:
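Image-based qHTS: compounds were incubated with SW480 cells for 48 hr, nuclei stained with Hoechst, and per-nucleus fluorescence intensity scanned to flag cells with excess DNA content.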

Assay [19] has as its target Voltage-gated inwardly rectifying potassium channel KCNH2 (Homo sapiens) (UniProt Q12809). As to the kind of experiment: qHTS Assay for Small Molecule Inhibitors of the Human hERG Channel Activity (AID 588834).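 Also: top concentration of the series differs between compounds; % is scaled to controls: 0 for no effect and ±100 for the full control effect; lower thallium flux fluorescence means stronger hERG block; nearly all actives have a fitted effect of over 50% in size.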 In short, it runs like this: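 Step 1: BacMam hERG transduction of U2OS, 4 hrs RT. Step 2: overnight 37 °C, plate 2000 cells/well, 4 hr. Step 3: FluxOR load, compound 10 min, stimulate, read fluorescence.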

Phenylethanolamine N-methyltransferase (Homo sapiens), sequence (P11086 whole entry, looked up): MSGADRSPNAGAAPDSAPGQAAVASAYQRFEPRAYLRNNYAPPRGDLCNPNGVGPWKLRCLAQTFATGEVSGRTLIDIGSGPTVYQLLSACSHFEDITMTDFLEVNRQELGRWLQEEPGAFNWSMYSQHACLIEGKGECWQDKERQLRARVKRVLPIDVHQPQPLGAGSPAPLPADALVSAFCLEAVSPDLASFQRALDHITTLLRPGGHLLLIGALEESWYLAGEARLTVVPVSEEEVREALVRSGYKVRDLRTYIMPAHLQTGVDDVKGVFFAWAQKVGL
Nicotinamide N-methyltransferase (Homo sapiens), sequence (P40261 whole entry, looked up): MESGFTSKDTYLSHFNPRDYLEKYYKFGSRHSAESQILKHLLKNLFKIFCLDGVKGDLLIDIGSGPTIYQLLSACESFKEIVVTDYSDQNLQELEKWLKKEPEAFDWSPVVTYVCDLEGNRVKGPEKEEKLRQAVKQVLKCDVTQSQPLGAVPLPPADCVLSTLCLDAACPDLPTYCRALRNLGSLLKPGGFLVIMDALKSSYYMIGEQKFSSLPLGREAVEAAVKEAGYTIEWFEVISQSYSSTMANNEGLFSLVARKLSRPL
ATP-dependent DNA helicase Q1 (Homo sapiens), sequence (P46063 whole entry, looked up): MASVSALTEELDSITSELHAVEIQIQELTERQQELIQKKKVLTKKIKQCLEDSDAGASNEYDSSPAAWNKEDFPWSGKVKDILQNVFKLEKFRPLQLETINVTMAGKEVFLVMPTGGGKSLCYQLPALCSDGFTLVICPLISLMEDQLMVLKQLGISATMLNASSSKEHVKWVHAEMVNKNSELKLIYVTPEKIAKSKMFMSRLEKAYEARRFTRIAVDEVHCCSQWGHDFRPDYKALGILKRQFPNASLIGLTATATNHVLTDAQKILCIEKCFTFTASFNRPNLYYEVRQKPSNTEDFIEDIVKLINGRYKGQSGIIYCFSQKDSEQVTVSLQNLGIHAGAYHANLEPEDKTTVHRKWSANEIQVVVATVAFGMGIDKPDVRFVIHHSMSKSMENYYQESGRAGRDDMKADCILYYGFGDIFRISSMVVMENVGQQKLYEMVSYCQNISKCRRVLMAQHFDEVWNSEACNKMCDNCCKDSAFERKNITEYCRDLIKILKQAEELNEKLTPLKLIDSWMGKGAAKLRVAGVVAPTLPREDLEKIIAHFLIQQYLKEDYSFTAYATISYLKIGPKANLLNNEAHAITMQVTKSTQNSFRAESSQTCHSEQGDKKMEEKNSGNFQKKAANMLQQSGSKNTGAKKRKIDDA
M-phase phosphoprotein 8 (Homo sapiens), sequence (Q99549 whole entry, looked up): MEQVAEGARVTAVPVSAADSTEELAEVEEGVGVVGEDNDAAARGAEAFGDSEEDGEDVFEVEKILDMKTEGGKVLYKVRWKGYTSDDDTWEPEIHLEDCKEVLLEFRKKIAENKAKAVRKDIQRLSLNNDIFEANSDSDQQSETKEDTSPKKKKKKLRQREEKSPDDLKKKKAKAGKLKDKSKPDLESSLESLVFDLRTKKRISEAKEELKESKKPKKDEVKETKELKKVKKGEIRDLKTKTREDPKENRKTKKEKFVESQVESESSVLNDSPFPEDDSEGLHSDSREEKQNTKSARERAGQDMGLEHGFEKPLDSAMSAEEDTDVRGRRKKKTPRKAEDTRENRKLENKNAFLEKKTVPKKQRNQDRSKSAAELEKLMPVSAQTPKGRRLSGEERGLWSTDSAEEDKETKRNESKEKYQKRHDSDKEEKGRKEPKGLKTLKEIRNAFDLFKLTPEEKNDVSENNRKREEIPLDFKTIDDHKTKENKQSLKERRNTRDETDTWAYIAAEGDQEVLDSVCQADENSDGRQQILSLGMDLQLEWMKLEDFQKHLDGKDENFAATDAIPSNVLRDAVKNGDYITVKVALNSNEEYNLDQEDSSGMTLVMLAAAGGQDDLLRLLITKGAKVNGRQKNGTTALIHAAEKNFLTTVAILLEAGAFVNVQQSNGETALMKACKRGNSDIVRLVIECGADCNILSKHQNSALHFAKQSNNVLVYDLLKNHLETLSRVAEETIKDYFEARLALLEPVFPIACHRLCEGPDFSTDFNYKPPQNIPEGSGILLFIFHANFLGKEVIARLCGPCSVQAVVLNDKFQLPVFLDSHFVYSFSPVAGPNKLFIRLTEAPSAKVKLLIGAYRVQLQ
Galactokinase (Homo sapiens), sequence (P51570 whole entry, looked up): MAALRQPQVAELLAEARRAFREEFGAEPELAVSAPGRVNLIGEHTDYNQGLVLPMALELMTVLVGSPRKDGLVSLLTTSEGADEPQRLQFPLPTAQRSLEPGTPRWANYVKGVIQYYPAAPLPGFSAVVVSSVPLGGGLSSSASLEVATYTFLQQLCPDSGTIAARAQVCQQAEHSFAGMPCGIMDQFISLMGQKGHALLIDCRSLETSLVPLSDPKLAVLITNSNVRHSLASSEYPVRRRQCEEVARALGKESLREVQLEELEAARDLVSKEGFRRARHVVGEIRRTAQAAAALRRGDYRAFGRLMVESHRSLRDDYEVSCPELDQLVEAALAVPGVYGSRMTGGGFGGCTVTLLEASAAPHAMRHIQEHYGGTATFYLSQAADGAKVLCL
Voltage-gated inwardly rectifying potassium channel KCNH2 (Homo sapiens), sequence (Q12809 whole entry, looked up): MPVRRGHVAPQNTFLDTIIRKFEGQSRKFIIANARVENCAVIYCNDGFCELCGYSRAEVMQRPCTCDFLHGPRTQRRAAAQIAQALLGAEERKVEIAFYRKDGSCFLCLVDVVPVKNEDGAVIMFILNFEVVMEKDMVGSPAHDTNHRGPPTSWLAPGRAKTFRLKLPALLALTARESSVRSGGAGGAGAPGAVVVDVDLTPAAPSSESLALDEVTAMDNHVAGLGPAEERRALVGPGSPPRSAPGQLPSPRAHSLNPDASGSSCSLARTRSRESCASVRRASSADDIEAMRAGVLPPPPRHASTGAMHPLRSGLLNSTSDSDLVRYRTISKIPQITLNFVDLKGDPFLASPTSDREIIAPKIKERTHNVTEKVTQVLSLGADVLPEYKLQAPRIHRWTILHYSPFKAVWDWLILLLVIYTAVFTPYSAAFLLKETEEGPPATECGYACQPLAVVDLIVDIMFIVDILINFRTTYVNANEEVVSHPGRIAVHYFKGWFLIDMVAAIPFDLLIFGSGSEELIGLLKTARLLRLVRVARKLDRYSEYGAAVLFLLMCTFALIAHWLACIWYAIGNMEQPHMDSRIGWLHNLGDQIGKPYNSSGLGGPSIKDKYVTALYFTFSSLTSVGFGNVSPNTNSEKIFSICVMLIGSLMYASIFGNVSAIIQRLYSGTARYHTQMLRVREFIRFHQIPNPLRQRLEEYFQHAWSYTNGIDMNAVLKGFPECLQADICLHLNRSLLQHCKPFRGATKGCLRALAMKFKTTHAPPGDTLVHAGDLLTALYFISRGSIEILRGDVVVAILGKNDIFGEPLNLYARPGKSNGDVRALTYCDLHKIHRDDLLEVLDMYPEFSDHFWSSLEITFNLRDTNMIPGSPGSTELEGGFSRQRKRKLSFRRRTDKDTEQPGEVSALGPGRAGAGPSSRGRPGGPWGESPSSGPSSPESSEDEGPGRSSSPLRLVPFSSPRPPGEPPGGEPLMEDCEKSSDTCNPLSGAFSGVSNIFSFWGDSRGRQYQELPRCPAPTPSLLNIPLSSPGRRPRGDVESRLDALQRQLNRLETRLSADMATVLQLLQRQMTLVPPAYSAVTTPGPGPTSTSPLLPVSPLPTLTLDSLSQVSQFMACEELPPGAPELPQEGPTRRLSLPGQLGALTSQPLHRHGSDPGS
Thyrotropin receptor (Homo sapiens), sequence (P16473 whole entry, looked up): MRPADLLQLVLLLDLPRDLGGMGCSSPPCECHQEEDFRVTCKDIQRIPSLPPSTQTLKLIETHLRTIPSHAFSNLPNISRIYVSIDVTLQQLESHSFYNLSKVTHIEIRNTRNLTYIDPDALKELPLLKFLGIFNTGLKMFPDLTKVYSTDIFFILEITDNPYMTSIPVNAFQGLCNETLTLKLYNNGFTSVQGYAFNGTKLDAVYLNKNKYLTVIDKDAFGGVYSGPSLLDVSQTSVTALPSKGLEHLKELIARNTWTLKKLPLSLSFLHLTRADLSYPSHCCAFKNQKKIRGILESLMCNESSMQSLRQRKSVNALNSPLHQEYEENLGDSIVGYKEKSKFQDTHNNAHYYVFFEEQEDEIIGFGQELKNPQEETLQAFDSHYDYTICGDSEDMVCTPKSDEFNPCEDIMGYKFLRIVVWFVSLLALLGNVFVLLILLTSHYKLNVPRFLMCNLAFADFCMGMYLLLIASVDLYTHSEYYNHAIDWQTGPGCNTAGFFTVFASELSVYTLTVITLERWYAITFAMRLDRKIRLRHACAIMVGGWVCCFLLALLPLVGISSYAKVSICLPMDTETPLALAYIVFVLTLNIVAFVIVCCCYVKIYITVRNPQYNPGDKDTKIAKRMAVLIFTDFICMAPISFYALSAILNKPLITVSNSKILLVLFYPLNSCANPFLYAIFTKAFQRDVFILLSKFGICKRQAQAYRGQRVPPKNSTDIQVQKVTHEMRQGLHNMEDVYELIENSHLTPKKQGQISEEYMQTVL

For the compound `Cc1oc(C(=O)O)cc1COc1ccc2c(-c3ccccc3)cc(=O)oc2c1C`, the activity was -34.8% in [1], -43.8% in [3] and -32.8% in [4]. For the same compound, the Potency in assay [2] is 27.1 µM (active).

As to `COc1cccc(N2C(=O)c3cc4occc4n3CC2(C)C(=O)NC2CCCCCC2)c1` (stereo not drawn), the figures for the activity in [1], in assay [3] and in assay [4] were -4.86%, -10.8% and -10.9%, respectively. The activity change, negative = inhibition in [2] is -2.57%.

Consider `C[C@]12C[C@H](O)C3[C@@H](CCC4=CC(=O)CC[C@@]43C)[C@@H]1CC[C@@H]2C(=O)CO` (stereo partly drawn), for which the Potency entry in assay [5], in assay [7], in assay [8], in assay [10], in [13] and in [14] was “inactive” in each case. For the same compound, the Potency result in [15], in assay [18] and in [19] was “inactive” each time. Also, the outcome in assay [6], in assay [11], in assay [12], in [16] and in assay [17] was “inactive” each time. Also, the Potency in assay [9] is 11.2 µM (active).
